This note sets out measurements from ChEMBL document CHEMBL4513216, “Probing the Open Global Health Chemical Diversity Library for Multistage-Active Starting Points for Next-Generation Antimalarials” (ACS Infect Dis, 2020).

Structures are written as SMILES. Out of some 68,000 compounds screened, about 2,700 (4%) showed an effect of 50% or more. Many of the other results were omitted from the sample, so strong results are more common in it than they were.

The subject of this assay is Plasmodium berghei. Briefly: Screen against P. berghei liver stage (PbLuc), transformed with Luciferase, at 2uM. To be noted: tested at 2 uM. It is filed as functional, HepG2.
Turning to `CNC(=O)[C@@H](C1CCCCC1)N1CCC[C@H]1C(=O)N(C)CCN(C)C`, the INHIBITION came out at 27.65%.

In the case of `CCc1nc(CC(=O)N2CCCCC2Cn2cccn2)cs1` (stereo not given), the INHIBITION is 21.12%. The same measure for `O=S(=O)(N1CCCC1)N1CC(c2ccnc(Nc3ccccn3)n2)C1`: 17.72%; for `CCC(C(=O)N(C)Cc1cc(COC)[nH]n1)n1cccn1` (stereo not given): 19.12%; for `Cc1cccc(N2CCC3(CCCN3Cc3cn(C)nc3C)CC2)n1`: 50.32%. The same measure for `O=C(c1c[nH]c(=O)[nH]c1=O)N1CCCC(c2cnccn2)C1` (stereo not given): -15.93%. The same measure for `O=C1CC(c2ccccc2)c2sc(C(=O)O)c(-c3ccccc3)c2N1` (stereo not given): 4.74%; for `CN1CCN2C(=O)N(C3CCOCC3)C[C@H]2C1`: 52.36%.

Regarding `CCn1cc(CN2CCc3nc(N4CCOCC4)nc(O)c3CC2)cn1`, the INHIBITION is recorded as 7.86%. The same measure for `CN(Cc1nccn1CC(F)(F)F)C(=O)c1ccc(F)c(F)c1`: 32.57%. Next, `Cc1cc(N)cc(C2CN(Cc3cc[nH]n3)CCO2)n1` (stereo not given): 26.14%; `CC(C)CC(=O)N1C[C@@H]2CCN(c3cnccn3)C[C@@H]2C1`: 20.51%.

As for `O=S1(=O)C[C@@H]2[C@H](C1)N(Cc1cccc(O)c1)CCN2CC1CC1`, the INHIBITION turned out to be 59.94%.

`Cc1nn(C)c(C)c1C(=O)N1CCN(C(=O)CC2CCCCC2)CC1`: the INHIBITION is listed as 43.44%. As to `Cn1cncc1-c1nnc([C@H]2CCN(CC(C)(C)C)C2)o1`, the INHIBITION was -23.78%. Next, `O=C(C1CCCC1)N1CCC2(CC1)COCCN2CC1CC1`: -11.91%. The same measure for `N#Cc1cccc(NC(=O)C2CCCN2c2nccs2)c1` (stereo not given): 6.77%.

Take `O=C(NCCN1CCCC1)Nc1cc(C(=O)N2CCOCC2)ccc1Cl`: the INHIBITION was 19.81%. The same measure for `NS(=O)(=O)CCNC(=O)c1nnn(-c2ccccc2)c1C1CC1`: 2.39%; for `N[C@H]1CN(Cc2cnc(N3CCCC3)nc2)C[C@@H]1C1CC1`: 22.18%; for `CNS(=O)(=O)CC(=O)N1CCC(c2cc3ccccc3[nH]2)CC1`: -46.85%.

Take `Cc1cn2nc(N3CCCC3C(=O)N3CCOCC3)sc2n1` (stereo not given): the INHIBITION is given as -11.41%. Next, `c1cnc(-c2nn3c(CN4CCCCCC4)nnc3s2)cn1`: 55.73%. As to `CSCc1cccc(S(=O)(=O)NCCCn2ccnc2)c1`, the INHIBITION was 16.48%. The same measure for `Cn1cc(CC(=O)N2CCCC(n3cncn3)C2)cn1` (stereo not given): 38.76%. As for `CSCCC(NC(N)=O)C(=O)Nc1ccc(-n2cccn2)nc1` (stereo not given), the INHIBITION was -0.41%. The same measure for `Cc1c(CN2CC[C@@H](N3CCC(O)CC3)[C@H](O)C2)[nH]c2ccc(F)cc12`: 51.43%. Next, `Cc1cccc(N2CCN(CCNC(=O)C(C)n3cncn3)CC2)c1` (stereo not given): 12.88%; `CS(=O)(=O)c1ccccc1NCc1ccc(Cn2ccnc2)cc1`: 6.78%. For the compound `Cc1ccc(S(=O)(=O)Nc2ccc(-n3cccc3C(=O)O)c(C)c2)s1`, the INHIBITION is -1.14%. The same measure for `Cc1nc(-c2ccccc2)sc1CNC1CCc2ncnn2C1` (stereo not given): -21.39%; for `CN(CCCNS(=O)(=O)N1CCC2(CC1)OCCO2)c1ccccc1`: 0.12%. Consider `COc1cccc(C(=O)NCCCN2CCc3ccccc3C2)c1OC`, for which the INHIBITION is on record as 51.32%. As for `COc1ccc(C)cc1CN1CCC(c2cc3ncccc3cn2)CC1`, the INHIBITION was -17.29%. Next, `CC(C)n1ncc2c1NC(=O)CC21C(=O)Nc2c(Cl)ccc(Cl)c21` (stereo not given): -40.36%; `CC(C)(C)C(=O)N1CCC(n2cc(C3(O)CCCC3)nn2)CC1`: -21.47%. `CCc1cnc(N2C[C@@H]3C[C@H](C(=O)NC)[C@H](C2)O3)nc1`: the INHIBITION is 18.91%. For the compound `O=C(c1cc(C2CC2)no1)N1C[C@@H]2CC[C@H]1CN(Cc1ccccn1)C2`, the INHIBITION is listed as -62.92%. Next, `CCOCC(=O)N1C[C@H]2CCC[C@@]2(COC)C1`: 42.4%. Turning to `Cc1cc(S(=O)(=O)N2CCCN3CCCC3C2)ccc1F` (stereo not given), the INHIBITION is 6.07%. Next, `Cn1cc(CN2CCO[C@H]3CN(Cc4ccco4)C[C@H]32)cn1`: 10.53%; `c1cnn(CC2CN(Cc3ccc(-n4ccnc4)cc3)CCO2)c1` (stereo not given): 53.03%; `COc1ccc(N(c2ccc(OC)cc2)c2ccc(C(=O)O)s2)cc1`: 14.95%.

`O=C(NC1CCC1)[C@@H]1C[C@@H]2CCN(CCc3ccccc3)C[C@H]2O1`: the INHIBITION was -39.67%. The same measure for `CC[C@@H](CO)NC(=O)c1cc(COc2ccc(OC)cc2Cl)[nH]n1`: 69.67%; for `CN(C)C(=O)CN1CCC2(COCc3cnc(-c4cccnc4)nc32)C1` (stereo not given): -55.8%. Next, `Cc1ccc(C2COCCN2C(=O)c2ccc(N(C)C)cc2)o1` (stereo not given): 30.73%; `O=C1CC(c2ccccc2)c2c(n3ccsc3nc2=O)N1` (stereo not given): 73.66%. Turning to `O=C(C1CN(c2ncc(F)cn2)CC12CCOCC2)N1CC=CC1` (stereo not given), the INHIBITION came to -78.69%. The same measure for `CC(NCCN1CCN(C(=O)C2CCCC2)CC1)c1ccccn1` (stereo not given): -21.99%; for `CC(C)NC(=O)N1CCCCC1c1nnc2n1CCNC2` (stereo not given): -15.93%; for `O=C(NCCCN1CCOCC1)c1ccc(-n2ccc3ccccc32)s1`: 28.31%. The same measure for `COc1ccc(C2=CCN(C(=O)C3CCC3)CC2)cc1`: -17.31%; for `O=C(NCCc1ccccc1)c1cn(CCNCc2cccnc2)nn1`: 53.12%.

As to `c1coc(CN2CCCC3(COCCN(Cc4c[nH]nn4)C3)C2)c1` (stereo not given), the INHIBITION is -10.66%.

In the case of `COc1ccc(C(=O)NCc2ccco2)nn1`, the INHIBITION is 65.1%. As for `CCC(=O)N1CCCC1c1nccnc1Nc1nc(C)cc(C)n1` (stereo not given), the INHIBITION is on record as 44.72%. In the case of `CN(C(=O)c1cccc(NCc2cccs2)c1)C(C1CC1)C1CC1`, the INHIBITION is listed as 29.41%. On to `Cc1cc(NCCCNS(C)(=O)=O)nc2ccccc12`, for which the INHIBITION came out at 20.88%.

Turning to `CCc1nnc(NC(=O)N(CCOC)Cc2ccc(C)o2)s1`, the INHIBITION turned out to be 83.98%.

Take `O=C(Nc1nc(-c2ccccc2)ns1)N1CCC(CO)CC1`: the INHIBITION is 7.72%. The same measure for `Cc1nc(CN2CCN(C(=O)CCc3ccco3)CC2)cs1`: 60.09%. Next, `CCN1CCN(C(=O)c2ccc(=O)n(C)c2)c2ccccc21`: -22.63%; `CCc1cnc(CN(C)C2CCN(Cc3nnc(C4CC4)n3C)C2)o1` (stereo not given): -11.16%. For the compound `Cc1nnsc1C(=O)N1CCN(CC2CC2)[C@@H]2CS(=O)(=O)C[C@@H]21`, the INHIBITION was 0.54%.
